Measured values published in PubChem BioAssay (NCI).
This is part of a sample that, as a whole, favours compounds with a hit. Of some 83,000 tested, about 20% had one in any assay.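 Note: values are percent growth. 100 is the growth of untreated cells, values between 100 and 0 indicate rising inhibition; between -100 and 0 indicates cell death.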 Calls of active or inactive are those of the source. The calls were made as follows: active = growth percent below 10; inactive = the rest.

Legend:
Assay in all cases: NCI-60 one-dose screen, 48 h (100 = growth as untreated, 0 = no growth, -100 = all killed)
NCI-H23 lung = tested on: NCI-H23 lung
NCI-H226 lung = tested on: NCI-H226 lung
NCI-H322M lung = conditions: 10 µM unless noted
HOP-62 NSCLC = tested on: HOP-62 NSCLC
NCI-H460 lung = tested on: NCI-H460 lung
HOP-92 NSCLC = tested on: HOP-92 NSCLC
NCI-H522 lung = tested on: NCI-H522 lung
A549/ATCC NSCLC = tested on: A549/ATCC NSCLC
786-0 renal = tested on: 786-0 renal
COLO 205 colon = tested on: COLO 205 colon
DU-145 prostate = tested on: DU-145 prostate
K-562 leukemia = tested on: K-562 leukemia
MALME-3M melanoma = tested on: MALME-3M melanoma
MDA-MB-231 breast = tested on: MDA-MB-231 breast
RXF 393 renal = tested on: RXF 393 renal
SF-268 CNS = tested on: SF-268 CNS
SF-295 CNS = tested on: SF-295 CNS
SF-539 CNS = tested on: SF-539 CNS
UACC-257 melanoma = tested on: UACC-257 melanoma
M14 melanoma = tested on: M14 melanoma

Measured: growth

CN1CCCc2cc(/C=C3\SC(=S)N(C(Cc4ccc(O)cc4)C(=O)O)C3=O)ccc21 (stereo not drawn)
inactive: NCI-H23 lung; 10 µM unless noted 78% | NCI-H226 lung; 10 µM unless noted 99.8% | NCI-H322M lung 108% | HOP-62 NSCLC; 10 µM unless noted 109% | NCI-H460 lung; 10 µM unless noted 107% | HOP-92 NSCLC; 10 µM unless noted 93.8% | NCI-H522 lung; 10 µM unless noted 91.5% | A549/ATCC NSCLC; 10 µM unless noted 105% | 786-0 renal; 10 µM unless noted 99.8% | COLO 205 colon; 10 µM unless noted 112% | DU-145 prostate; 10 µM unless noted 104% | K-562 leukemia; 10 µM unless noted 91.3% | MALME-3M melanoma; 10 µM unless noted 88.9% | MDA-MB-231 breast; 10 µM unless noted 96.1% | RXF 393 renal; 10 µM unless noted 99.4% | SF-268 CNS; 10 µM unless noted 97.2% | SF-295 CNS; 10 µM unless noted 98.2% | SF-539 CNS; 10 µM unless noted 102% | UACC-257 melanoma; 10 µM unless noted 99.6% | M14 melanoma; 10 µM unless noted 101%

CCNC(=O)Oc1ccc(/C(=C(/C)Cc2ccc(OC)cc2)c2ccc(OCCN(CC)CC)cc2)cc1
active: COLO 205 colon; 10 µM unless noted -69.1% | K-562 leukemia; 10 µM unless noted -45.2% | MALME-3M melanoma; 10 µM unless noted -17.8% | UACC-257 melanoma; 10 µM unless noted -56.3% | M14 melanoma; 10 µM unless noted -63.6%
inactive: NCI-H23 lung; 10 µM unless noted 78.2% | NCI-H226 lung; 10 µM unless noted 91.9% | NCI-H322M lung 76.9% | HOP-62 NSCLC; 10 µM unless noted 76.3% | NCI-H460 lung; 10 µM unless noted 13.5% | HOP-92 NSCLC; 10 µM unless noted 43.3% | NCI-H522 lung; 10 µM unless noted 58.1% | A549/ATCC NSCLC; 10 µM unless noted 51.7% | 786-0 renal; 10 µM unless noted 53.8% | DU-145 prostate; 10 µM unless noted 77.3% | MDA-MB-231 breast; 10 µM unless noted 45% | RXF 393 renal; 10 µM unless noted 49.7% | SF-268 CNS; 10 µM unless noted 67.1% | SF-295 CNS; 10 µM unless noted 40.8% | SF-539 CNS; 10 µM unless noted 74.5%

O=C1C(N2CCOCC2)=C(I)C(=O)c2ncccc21
active: K-562 leukemia; 10 µM unless noted 4.52%
inactive: NCI-H23 lung; 10 µM unless noted 58.1% | NCI-H226 lung; 10 µM unless noted 84.8% | NCI-H322M lung 99.1% | HOP-62 NSCLC; 10 µM unless noted 55.8% | NCI-H460 lung; 10 µM unless noted 58.8% | HOP-92 NSCLC; 10 µM unless noted 123% | NCI-H522 lung; 10 µM unless noted 36.5% | A549/ATCC NSCLC; 10 µM unless noted 85.8% | 786-0 renal; 10 µM unless noted 90% | COLO 205 colon; 10 µM unless noted 102% | DU-145 prostate; 10 µM unless noted 84.8% | MALME-3M melanoma; 10 µM unless noted 87.3% | MDA-MB-231 breast; 10 µM unless noted 87.1% | RXF 393 renal; 10 µM unless noted 72.6% | SF-268 CNS; 10 µM unless noted 71.5% | SF-295 CNS; 10 µM unless noted 97.3% | SF-539 CNS; 10 µM unless noted 82.7% | UACC-257 melanoma; 10 µM unless noted 85% | M14 melanoma; 10 µM unless noted 87.1%

Cn1cc(-c2csc(-c3cn(CCOC(N)=O)c4ccccc34)n2)c2cccnc21
inactive: NCI-H23 lung; 10 µM unless noted 81.2% | NCI-H226 lung; 10 µM unless noted 86.4% | NCI-H322M lung 90.8% | HOP-62 NSCLC; 10 µM unless noted 74.5% | NCI-H460 lung; 10 µM unless noted 82.4% | HOP-92 NSCLC; 10 µM unless noted 83.1% | NCI-H522 lung; 10 µM unless noted 24.2% | A549/ATCC NSCLC; 10 µM unless noted 67.4% | 786-0 renal; 10 µM unless noted 87.4% | COLO 205 colon; 10 µM unless noted 77.6% | DU-145 prostate; 10 µM unless noted 103% | K-562 leukemia; 10 µM unless noted 27.3% | MALME-3M melanoma; 10 µM unless noted 66.4% | MDA-MB-231 breast; 10 µM unless noted 80.4% | RXF 393 renal; 10 µM unless noted 91.4% | SF-268 CNS; 10 µM unless noted 95.8% | SF-295 CNS; 10 µM unless noted 86.2% | SF-539 CNS; 10 µM unless noted 92.7% | UACC-257 melanoma; 10 µM unless noted 88% | M14 melanoma; 10 µM unless noted 71.1%

COc1ccc(C(=O)/C=C/c2ccc(OCc3ccc(Cl)cc3)cc2)cc1OC
inactive: NCI-H23 lung; 10 µM 84.1% | NCI-H23 lung; 100 µM 29.2% | NCI-H226 lung; 10 µM 87.1% | HOP-62 NSCLC; 10 µM 104% | NCI-H460 lung; 10 µM 95.3% | HOP-92 NSCLC; 10 µM 104% | HOP-92 NSCLC; 100 µM 12.5% | NCI-H522 lung; 10 µM 82.5% | A549/ATCC NSCLC; 10 µM 85.9% | A549/ATCC NSCLC; 100 µM 13.7% | 786-0 renal; 10 µM 106% | COLO 205 colon; 10 µM 117% | COLO 205 colon; 100 µM 41.8% | DU-145 prostate; 10 µM 95.2% | DU-145 prostate; 100 µM 14.9% | K-562 leukemia; 10 µM 67.9% | K-562 leukemia; 100 µM 52.2% | MALME-3M melanoma; 10 µM 110% | MDA-MB-231 breast; 10 µM 110% | RXF 393 renal; 10 µM 110% | SF-268 CNS; 10 µM 100% | SF-268 CNS; 100 µM 14% | SF-295 CNS; 10 µM 98.4% | SF-295 CNS; 100 µM 16.2% | SF-539 CNS; 10 µM 106% | SF-539 CNS; 100 µM 32.5% | UACC-257 melanoma; 10 µM 94.3% | UACC-257 melanoma; 100 µM 35.4% | M14 melanoma; 10 µM 95.9% | M14 melanoma; 100 µM 54.4%
active: NCI-H226 lung; 100 µM -7.94% | HOP-62 NSCLC; 100 µM 5.95% | NCI-H460 lung; 100 µM 6.18% | NCI-H522 lung; 100 µM 2.45% | 786-0 renal; 100 µM -13.2% | MALME-3M melanoma; 100 µM -19.5% | MDA-MB-231 breast; 100 µM -22.5% | RXF 393 renal; 100 µM -2.05%

C#Cc1cc(C(=O)Nc2ccc(CN3CCN(C)CC3)c(C(F)(F)F)c2)ccc1C
active: K-562 leukemia; 10 µM unless noted 7.97% | UACC-257 melanoma; 10 µM unless noted -32.9% | M14 melanoma; 10 µM unless noted -70.4%
inactive: NCI-H23 lung; 10 µM unless noted 88.2% | NCI-H226 lung; 10 µM unless noted 83.6% | NCI-H322M lung 88.5% | HOP-62 NSCLC; 10 µM unless noted 88.5% | NCI-H460 lung; 10 µM unless noted 71.6% | HOP-92 NSCLC; 10 µM unless noted 58.5% | NCI-H522 lung; 10 µM unless noted 96.1% | A549/ATCC NSCLC; 10 µM unless noted 70.8% | 786-0 renal; 10 µM unless noted 52.2% | COLO 205 colon; 10 µM unless noted 56.3% | DU-145 prostate; 10 µM unless noted 85.8% | MALME-3M melanoma; 10 µM unless noted 23.6% | MDA-MB-231 breast; 10 µM unless noted 59.2% | RXF 393 renal; 10 µM unless noted 76.3% | SF-268 CNS; 10 µM unless noted 82.5% | SF-295 CNS; 10 µM unless noted 77% | SF-539 CNS; 10 µM unless noted 44%
